Screening data: PubChem, several laboratories
Compounds with a hit are over-represented: about 4.8% of the library has one in this group of screens.
Wee1 stabilizer – human Wee1 degradation inhibition, primary screen; AID 1321; P30291; reporter increase, % at 5 µM; HeLa Luc-Wee1K328M stability, luciferase luminescence; 100% = proteasome inhibitor MG132 effect; 220,000 tested, 1.2% active;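 active = activation above the mean of all tested compounds plus 3 SD, set per screening run, cut at about 8.8% in these data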;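 note: cells exposed to compound for 20 h before luminescence read; 0% = DMSO alone and 100% = MG132 at 30 µM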
NF-kB expr up – raises NF-kB expression in human neuronal cells; NF-kB reporter expression; active compounds read high; fold change at 12.5 µM; 190,000 tested, 1.6% active; AID 1239; in the data active = fold change above about 3.3
APP 5UTR inh – APP translation inhibition | SH-SY5Y APP 5'UTR-luciferase reporter, luminescence | inhibition, % at 2 µM | 190,000 tested, 0.82% active | AID 1285;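 active = inhibition above a set limit, derived from the sample mean plus 3 SD, cut at about 45% in these data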
STAT1 activator – STAT1 signaling activation. NIH 3T3 STAT1-luciferase reporter, IFN-gamma, luminescence; 100% = IFN-gamma alone, no compound. activation (% of control), % at 5.5 µM. 200,000 tested, 2.6% active. AID 932;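 active = activation above the screen-wide mean activation plus 3 SD, cut at about 130% in these data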;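 note: raw ratio to IFN-gamma control signal so 100% means no change and 0% no light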
APP 5'UTR act – APP 5'UTR luciferase reporter activation | SH-SY5Y APP 5'UTR luciferase reporter, luminescence; zero percent = DMSO vehicle wells | activation, % at 2 µM | 190,000 tested, 1% active | AID 1276;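 active = activation above a set limit, based on mean plus 3 SD of controls, cut at about 140% in these data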
Hsp70 activator – switches on Hsp70 transcription | AID 1203 | HeLa Hsp70 promoter luciferase reporter, luminescence; scaled: vehicle 0, proteasome-inhibitor control 100% | activation, % at 10 µM | 200,000 tested, 0.04% active;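 active = activation above the mean across all tested compounds plus 3 SD, cutoff set per campaign, cut at about 5.5% in these data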;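 note: 100% = MG132 at 30 µM as the positive control and 0% = DMSO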
An asterisk follows results filed as active.

What do the screens show for `O=C(NCCNc1nccc(C(F)(F)F)n1)c1cccs1`?
Wee1 stabilizer: 9.2*

How did COCCNC(=O)Cn1cc(C(=S)N2CCOCC2)c2ccccc21 do in these assays?
Wee1 stabilizer: 9.8*; NF-kB expr up: 1; APP 5UTR inh: -11; STAT1 activator: 96; APP 5'UTR act: 11; Hsp70 activator: 0

How did O=C(Nc1cccs1)Nc1c(F)c(F)cc(F)c1F do in these assays?
Wee1 stabilizer: 3; NF-kB expr up: 1.1; APP 5UTR inh: -22; STAT1 activator: 79; APP 5'UTR act: 22; Hsp70 activator: 0

Results for CCC(=O)c1ccc(OCc2ccccc2)c(OC)c1 ?
Wee1 stabilizer: 1; NF-kB expr up: 2; APP 5UTR inh: -71; STAT1 activator: 129*; APP 5'UTR act: 71; Hsp70 activator: 0

Results for Cc1ccccc1OCc1nnc2c3cnn(C)c3ncn12 ?
Wee1 stabilizer: -2; NF-kB expr up: 2; APP 5UTR inh: -12; STAT1 activator: 139*; APP 5'UTR act: 12; Hsp70 activator: 0

How did Cc1ccc(NC(=O)c2cc(-c3ccccc3)nn2-c2ccccc2)cc1 do in these assays?
Wee1 stabilizer: -3; NF-kB expr up: 1.3; APP 5UTR inh: -17; STAT1 activator: 105; APP 5'UTR act: 17; Hsp70 activator: 0

What do the screens show for `O=C(COC(=O)/C=C/C(=O)N1CCN(c2ccccc2)CC1)NCc1ccc(F)cc1`?
Wee1 stabilizer: -3; NF-kB expr up: 1.3; APP 5UTR inh: -2; STAT1 activator: 93; APP 5'UTR act: 2; Hsp70 activator: 0

What do the screens show for `Nc1nc(-c2ccc3c(c2)CCCC3)cs1`?
Wee1 stabilizer: -1; NF-kB expr up: 5.3*; APP 5UTR inh: -95; STAT1 activator: 136*; APP 5'UTR act: 95; Hsp70 activator: 0

What do the screens show for `CCCCCn1c(=O)[nH]c2cc(C(=O)NCc3ccc4c(c3)OCO4)ccc2c1=O`?
Wee1 stabilizer: -1; NF-kB expr up: 1.1; APP 5UTR inh: 0; STAT1 activator: 103; APP 5'UTR act: 0; Hsp70 activator: 0

How did COc1cccc(NC(=O)c2ccc(-c3ccc([N+](=O)[O-])cc3)o2)c1 do in these assays?
Wee1 stabilizer: -2; NF-kB expr up: 1.4; APP 5UTR inh: -14; STAT1 activator: 115; APP 5'UTR act: 15; Hsp70 activator: 0

What do the screens show for `O=c1c2ccccc2nc(-c2ccco2)n1-c1nc2ccccc2s1`?
Wee1 stabilizer: -3; NF-kB expr up: 0.85; APP 5UTR inh: -4; STAT1 activator: 92; APP 5'UTR act: 4; Hsp70 activator: 0

What do the screens show for `COc1c(S(=O)(=O)N2CCCC2)ccc(Cl)c1Cl`?
Wee1 stabilizer: 0; NF-kB expr up: 1.1; APP 5UTR inh: 8; STAT1 activator: 104; APP 5'UTR act: -8; Hsp70 activator: 0

How did C#CCOC(=O)C[N+](C)(C)CC=C do in these assays?
Wee1 stabilizer: 3

How did COc1cc2[nH]c(-c3ccc(C)cc3)cc(=O)c2cc1OC do in these assays?
Wee1 stabilizer: 0; NF-kB expr up: 1.1; APP 5UTR inh: -12; STAT1 activator: 107; APP 5'UTR act: 12; Hsp70 activator: 0

How did Cn1c(-c2ccc3c(c2)OCO3)cnc1NCc1ccccc1 do in these assays?
Wee1 stabilizer: -1; NF-kB expr up: 1.1; APP 5UTR inh: -7; STAT1 activator: 111; APP 5'UTR act: 7; Hsp70 activator: 0

Results for CC(C)c1ccc(NC(=O)c2csnn2)cc1 ?
Wee1 stabilizer: -2; NF-kB expr up: 7.6*; APP 5UTR inh: -86; STAT1 activator: 146*; APP 5'UTR act: 87; Hsp70 activator: 0

What do the screens show for `COc1ccc(OC)c(NC(=O)N2CCCC(C)C2)c1` (centres undefined)?
Wee1 stabilizer: 3

Results for CO[C@@]1(NC(=O)Cc2cccs2)C(=O)N2C(C(=O)O)=C(COC(N)=O)CS[C@@H]21 ?
Wee1 stabilizer: 10*; NF-kB expr up: 1; APP 5UTR inh: -13; STAT1 activator: 109; APP 5'UTR act: 13; Hsp70 activator: 0

What do the screens show for `Nc1nccc(-c2cc(-c3ccc(Cl)cc3Cl)no2)n1`?
Wee1 stabilizer: 10*
